For 49 compounds, inhibition results are on record in PubChem BioAssay AID2018 (Sanford-Burnham Center for Chemical Genomics, 2009).

Molecules are shown by their SMILES. Screen size: about 1,200 compounds; about 600 (50%) were called active. So high a share suggests a set chosen from earlier hits. The list shows a part of the results. Results with a measured potency or affinity are listed apart. Unmarked numbers belong to inactive results. No stated cut-off is given here; in the data, active means inhibition above about 42%; inactive means the rest.

SUMO-conjugating enzyme UBC9 (Homo sapiens), sequence (P63279 whole entry, looked up): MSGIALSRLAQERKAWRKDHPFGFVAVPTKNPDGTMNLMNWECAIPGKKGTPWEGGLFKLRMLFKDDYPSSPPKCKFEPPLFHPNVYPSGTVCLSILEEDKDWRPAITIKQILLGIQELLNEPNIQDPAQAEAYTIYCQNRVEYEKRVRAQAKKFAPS

The assay concerns the target SUMO-conjugating enzyme UBC9 (Homo sapiens) (UniProt P63279). The assay can be described thus: SUMOylation inhibitor hit validation, confirmation, SUMOylation inhibitor project, biochemical, AlphaScreen (AID 2018). Particulars: AlphaScreen in vitro SUMOylation assay; at 35 µM; stronger effect = higher value.
A word on the inhibition: it is the relative decrease from the control value, in per cent. Regarding `O=C(O)CC1OCC=C2CN3CCC45C6=CC(=O)C(=O)C([N+](=O)[O-])=C6NC4C1C2CC35` (centres undefined), the inhibition was 102% (active). The result for `COCCCn1c(N)c(C(=O)NCCC(C)C)c2nc3ccccc3nc21` reads -40.9%. Take `c1ccc2c(NC3=NCCS3)cccc2c1`: the inhibition was 19.6%.

For `CC(C)[C@H]1C(=O)N2CCC[C@H]2[C@]2(O)O[C@](NC(=O)[C@@H]3C=C4c5cccc6[nH]cc(c56)C[C@H]4N(C)C3)(C(C)C)C(=O)N12`, the inhibition is 54.8% (active). Consider `O=C(c1cccn2c(=O)c3ccc(Cl)cc3nc12)N1CCC2(CC1)OCCO2`, for which the inhibition is 20.5%. The figure for `CCOC(=O)c1c(NC(=O)c2c(N)n(CCCOC)c3nc4ccccc4nc23)sc2c1CCCC2` is 41.9%; for `Cc1ccsc1C(=O)C1CCCN(Cc2ccc(-n3cccn3)cc2)C1` (centres undefined) it is -14.4%; for `CCC(C)NC(=O)c1c(N)n(Cc2ccc3c(c2)OCO3)c2nc3ccccc3nc12` (centres undefined) it is 11%. As for `CCCCCn1c(N)c(C(=O)NCc2cccs2)c2nc3ccccc3nc21`, the inhibition is 9.5%.

Consider `CN1CCc2nc3sc(C#N)c(N)c3c(-c3cccs3)c2C1`, for which the inhibition is 29.8%. The result for `COc1ccc(OC)c(N2C(=O)NC(=O)/C(=C/c3ccc([N+](=O)[O-])s3)C2=O)c1` reads 86.3% (active); that for `CCN(CC)c1ccc([N+](=O)[O-])c2cccnc12`, 33.7%. The result for `CC(=O)c1ccc2c(c1)C1C(Cl)C(Sc3ccccc3[N+](=O)[O-])CC1C(c1ccccc1[N+](=O)[O-])N2` (centres undefined) reads 38.6%; that for `CC(C)OCCCNC(=O)c1c(N)n(CC2CCCO2)c2nc3ccccc3nc12` (centres undefined), -76.6%. As for `Nc1c(C(=O)NC2CCCC2)c2nc3ccccc3nc2n1CC1CCCO1` (centres undefined), the inhibition is 100% (active).

Regarding `CCCCn1c(NS(=O)(=O)c2ccc(C)cc2)c(C(=O)OCC)c2nc3ccccc3nc21`, the inhibition was 28.2%. The result for `COc1ccc(Cc2nccc3cc(OC)c(OC)cc23)cc1OC` reads 37.6%; that for `COCCNC(=O)c1c(N)n(CCC(C)C)c2nc3ccccc3nc12`, -54.5%.

In the case of `CN1CCC2(CC1)C(C#N)=C(N)NC(S)=C2C#N`, the inhibition was 38.8%. Take `CC(C)CCn1c(N)c(C(=O)NCc2cccs2)c2nc3ccccc3nc21`: the inhibition is 4.2%. The figure for `CCCCn1c(NS(=O)(=O)c2ccccc2)c(C(=O)OCC)c2nc3ccccc3nc21` is 101% (active); for `CN1CCN(c2ccc(S(C)(=O)=O)cc2[N+](=O)[O-])CC1` it is -12.2%; for `Cc1c(CC(=O)N2C[C@H]3C[C@@H](C2)c2cccc(=O)n2C3)c(=O)oc2c(C)c(O)ccc12` it is 54.2% (active). Consider `COCCCn1c(N)c(C(=O)NCc2ccco2)c2nc3ccccc3nc21`, for which the inhibition was -8.5%. Turning to `CCOCCCn1c(N)c(C(=O)Nc2sc3c(c2C(=O)OC)CCCC3)c2nc3ccccc3nc21`, the inhibition is 47% (active). `CCCCNC(=O)c1c(N)n(CCCOC)c2nc3ccccc3nc12`: the inhibition is 102% (active).

Consider `COCCNC(=O)c1c(NC(=O)c2ccco2)n(Cc2ccccc2)c2nc3ccccc3nc12`, for which the inhibition is -28.4%.

`CCCCn1c(NC(=O)c2ccco2)c(C(=O)OCC)c2nc3ccccc3nc21`: the inhibition was 62.6% (active). The result for `CCCNC(=O)c1c(N)n(CC2CCCO2)c2nc3ccccc3nc12` (centres undefined) reads -23.2%; that for `Cc1[nH]n(-c2ccccc2)c(=O)c1C(c1ccc([N+](=O)[O-])cc1)c1c(C)[nH]n(-c2ccccc2)c1=O`, 102% (active); that for `CN1CCN(c2ccc3nccnc3c2)CC1`, 6.7%. Consider `COCCCn1c(N)c(C(=O)OCCOC)c2nc3ccccc3nc21`, for which the inhibition was 10.5%. Consider `CCC(C)NC(=O)c1c(N)n(CCCOC)c2nc3ccccc3nc12` (centres undefined), for which the inhibition was 74% (active). Consider `CC(C)CCNC(=O)c1c(N)n(Cc2ccc3c(c2)OCO3)c2nc3ccccc3nc12`, for which the inhibition was 18.5%.

In the case of `CC(C)CNC(=O)c1c(N)n(Cc2ccc3c(c2)OCO3)c2nc3ccccc3nc12`, the inhibition is -19.8%. The result for `COCCCn1c(N)c(C(=O)Nc2ccccc2)c2nc3ccccc3nc21` reads -4.1%.

In the case of `CN1C[C@H](CO)C=C2c3cccc4[nH]cc(c34)C[C@H]21`, the inhibition was 10.8%. Take `O=C(O)CCn1cc(C=C2C(=O)NC(=O)NC2=O)c(-c2ccc(Br)cc2)n1`: the inhibition was 1%. Take `CCCCn1c(N)c(C(=O)NCc2cccs2)c2nc3ccccc3nc21`: the inhibition was 51.4% (active).

Consider `CCC(C)NC(=O)c1c(N)n(CC2CCCO2)c2nc3ccccc3nc12` (centres undefined), for which the inhibition is 101% (active). With `COc1cc(Cn2c(N)c(C(=O)NCc3ccco3)c3nc4ccccc4nc32)cc(OC)c1OC`, the inhibition is 50.8% (active). Consider `COc1ccc(Cn2c(N)c(C(=O)NCc3ccco3)c3nc4ccccc4nc32)cc1`, for which the inhibition was -14.9%. The figure for `Cc1cc(/C=C2\C(=O)NC(=O)N(Cc3ccccc3)C2=O)c(C)n1-c1ccc(Cl)c(C(=O)O)c1` is 102% (active). The result for `CCCNC(=O)c1c(N)n(Cc2ccc3c(c2)OCO3)c2nc3ccccc3nc12` reads 13.5%; that for `Nc1c(C(=O)NCCCc2ccccc2)c2nc3ccccc3nc2n1Cc1cccs1`, -10.2%; that for `CCCCn1c(N)c(C(=O)OCC2CCCO2)c2nc3ccccc3nc21` (centres undefined), 25.4%. With `Cn1c(O)c(/C=C2\N=c3ccccc3=C2CCNC(=S)NC2CC2)c(=O)n(C)c1=O`, the inhibition is 58.6% (active). The figure for `CC(C)CCNC(=O)c1c(N)n(CC2CCCO2)c2nc3ccccc3nc12` (centres undefined) is -37.9%; for `CC(=O)c1ccc2c(c1)C1C(Cl)C(Sc3ccccc3[N+](=O)[O-])CC1C(C(=O)O)N2` (centres undefined) it is 102% (active).
